# In all, about 390,000 compounds went through this assay and about 1,400 (0.36%) were called active. Inconclusive results (about 2%) are left out. For the sample, actives were picked, then their nearest neighbours and some compounds at random. Unmarked numbers belong to inactive results. Calls come from the whole dose curve; as a rule, active = well fitted inhibition curve with a large enough effect; inconclusive = small, poorly fitted or top-dose-only effect; inactive = no such curve, though single readings can be large or run the other way.
# Biological target: Flap endonuclease 1 (Homo sapiens) (UniProt P39748)
# Sequence (P39748 whole entry, looked up): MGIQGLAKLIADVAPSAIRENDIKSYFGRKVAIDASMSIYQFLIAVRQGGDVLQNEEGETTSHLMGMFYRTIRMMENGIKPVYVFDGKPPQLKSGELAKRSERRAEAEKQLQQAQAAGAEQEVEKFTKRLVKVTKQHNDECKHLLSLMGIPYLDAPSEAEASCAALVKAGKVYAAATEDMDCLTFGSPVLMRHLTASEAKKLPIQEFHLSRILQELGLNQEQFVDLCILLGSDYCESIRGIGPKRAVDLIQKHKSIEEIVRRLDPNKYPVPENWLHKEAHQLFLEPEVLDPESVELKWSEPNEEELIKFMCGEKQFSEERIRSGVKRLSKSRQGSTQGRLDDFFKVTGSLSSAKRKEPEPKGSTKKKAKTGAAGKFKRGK
# Test: qHTS Assay for the Inhibitors of Human Flap endonuclease 1 (FEN1). Note: nearly all actives have a fitted effect of over 65% in size.
# Details: Recombinant FEN1 flap cleavage, fluorescence, 15 min; series mostly up to 114 µM; activity change, negative = inhibition: at the top concentration
# Excerpt: The major human flap endonuclease FEN1 is an efficient structure-specific enzyme that recognizes and cleaves a 5'-unannealed DNA flap. It belongs to the RAD2 family nucleases, which are involved in DNA metabolism and are highly conserved in prokaryotes and eukaryotes. FEN1 is a key enzyme in DNA replication, repair and maintenance of genomic stability. 5'-flap removal by FEN1 is critical for Okazaki fragment processing during lagging strand DNA synthesis, long-patch base excision repair (LP BER), and regulating or facilitating recombination events. […] Deletion of the yeast FEN1 gene, i.e. rad27, results in an increased frequency of short DNA (3-32 bp) repeats, micro- and mini-satellite formation, trinucleotide repeat expansion, spontaneous recombination events, and a severe growth defect in association with cell cycle arrest in late S/G2 phase. […] Cells from fen1-/- blastocysts show increased apoptotic cell death after ionizing radiation treatment, and chicken cells lacking the fen1 gene are hypersensitive to DNA alkylating agents, e.g. methylmethane sulfonate (MMS) and N-methyl-N'-nitro-N-nitrosoguanidine (MNNG), as well as hydrogen peroxide.
# NIH Chemical Genomics Center [NCGC]
# NIH Molecular Libraries Probe Centers Network [MLPCN]
# Assay Submitter (PI): David Wilson, National Institute of Aging
# Three uL of reagents (buffer in column 3 and 4 as negative control and 10 nM FEN1 in columns 1, 2, and 5-48) were dispensed into 1,536-well black solid-bottomed plate. Compounds (23 nL) were transferred via Kalypsys pin tool equipped with 1536-pin array (10 nL slotted pins, V&P Scientific, San Diego, CA). The plates were then incubated for 15 min at room temperature, and 1 uL substrate (50 nM final concentration) were added to start the reaction read twice at 0 min read and 15 min on ViewLux reader. Throughout the screen, reagent bottle and all liquid lines were chilled and made light-tight to minimize reagent degradation. All screening operations were performed on a fully integrated robotic system (Kalypsys, San Diego, CA) containing one RX-130 and two RX-90 anthropomorphic robotic arms (Staubli, Duncan, SC). Library plates were screened starting from the lowest and proceeding to the highest concentration, and a "double-dipping" step of the highest concentration was required to access higher concentrations of compounds. Vehicle-only plates, with DMSO being pin-transferred to the entire column 5-48 compound area, were inserted uniformly at the beginning and the end of each library in order to monitor for and record any shifts in the background, which can be affected by reagent dispensers or loss in enzyme activity overtime. Screening data was corrected, normalized, and concentration-effect relationships were derived by using publicly-available curve fitting algorithms developed in-house (http://ncgc.nih.gov/pub/openhts). A four parameter Hill equation was fitted to the concentration-response data by minimizing the residual error between the modeled and observed responses.
# % is set by controls: 0 for no effect and ±100 for the full control effect; potency is the fitted concentration of half-maximal effect.
SMILES,"activity change, negative = inhibition [%]",Potency
Cc1ccc(S(=O)(=O)c2c(Nc3cccc(Cl)c3)sc(C(=O)c3ccc4c(c3)OCO4)c2N)cc1,-1.24,–
N#CC1=C(N)Oc2cc(O)ccc2C1C1CCCCC1 (stereo unspecified),0.703,–
C[C@@H]1CC[C@@]2(OC1)O[C@H]1C[C@H]3[C@@H]4CC=C5C[C@@H](O)[C@H](O)C[C@]5(C)C4CC[C@]3(C)[C@H]1[C@@H]2C (stereo partly specified),13.5,–
CCC(C)N(c1ccc(/C=C/c2ccnc3ccccc23)cc1)C(C)CC (stereo unspecified),-22.3,–
CC(=O)Nc1ccc2nc(SCCOc3cc(C)cc(C)c3)sc2c1,11.5,–
O=C(COC(=O)CCCN1C(=O)c2cccc3cccc(c23)C1=O)NC1CCS(=O)(=O)C1 (stereo unspecified),-17.4,–
Cc1ccc(C=O)cc1Cl,-1.08,–
Cn1nnc2c(N3CCN(c4ccccc4)CC3)ncnc21,-13.6,–
CCOC(=O)C1Nc2ccc(C(F)(F)F)cc2C2C=CCC12 (stereo unspecified),-23.5,–
O=C1CC(c2ccccc2)CC2=C1C(c1ccco1)n1nc(C(F)(F)F)nc1N2 (stereo unspecified),-5.72,–
S=c1[nH]nc(-c2cc(-c3ccsc3)n[nH]2)n1-c1ccccc1,-2.28,–
c1ccc(Cn2nnc3c(N4CCCCC4)ncnc32)cc1,14.5,–
Cc1nc(N=C(N)N)nc2c(C)cccc12,–,35.5 µM (active)
Brc1cccc[n+]1Cc1cccc(C[n+]2ccccc2Br)c1,-22.5,–
COc1ccc2[nH]c3c(C)c4cc[n+](C)cc4c(C)c3c2c1,–,2.24 µM (active)
CC(C)(C)c1ccc(C(=O)C[n+]2cccc3cc(Cl)ccc32)cc1,-3.13,–
O=C(O)C(c1ccccc1)N1C(=O)/C(=C\c2ccc(-c3cccc(Cl)c3)o2)SC1=S (stereo unspecified),–,17.8 µM (active)
O=C1C(Cl)=C(Oc2ccccc2)C(=O)c2ccccc21,–,56.2 µM (active)
O=C1COc2ccc(-c3csc(-c4ccc(Cl)cc4)n3)cc2N1,1.81,–
Cc1ccc(C)c(Nc2nnc(-c3ccc(C)c(S(=O)(=O)N4CCCCC4)c3)c3ccccc23)c1,–,89.1 µM (active)
CC(C)(C)n1ncc2c(=O)n(Cc3c(Cl)cccc3Br)cnc21,-20,–
COc1ccccc1CNC(=O)C(=O)NCC(c1ccco1)S(=O)(=O)c1ccc(F)cc1 (stereo unspecified),11.7,–
COc1ccc(NC(=O)CN2C(=O)C(c3ccccc3)=NC23CCCCCC3)cc1OC,-12.5,–
C[C@]12CC[C@H](O)CC1=CCC1C2CC[C@@]2(C)C1CC[C@@H]2NC(=O)CCC(=O)O (stereo partly specified),2.34,–
CC(=O)OC1CCC2(C)C(=CCC3C4CC(=O)N(O)C(=O)C4(C)CCC32)C1 (stereo unspecified),–,3.16 µM (active)
OC[C@@H]1O[C@H](n2cnc3c(SCc4ccccc4)ncnc32)[C@H](O)[C@H]1O,3.88,–

SMILES,"activity change, negative = inhibition [%]",Potency
O=C(NNc1c2ccccc2nc2ccccc12)c1cc2ccccc2cc1O,–,50.1 µM (active)
Cc1ccc(-c2nnc(SCC(=O)NCc3ccccc3)nc2-c2ccc(C)cc2)cc1,-14.6,–
O=C(CSc1nc(=O)n(Cc2cccnc2)c2c1CCC2)Nc1ccc(F)cc1F,-2.33,–
CCOc1cc(C(=O)O)ccc1OCCOc1ccccc1,4.15,–
Cc1csc(NCC(=O)c2c[nH]c3ccccc23)n1,-13.2,–
Cc1ccc(NC(=O)CN2C(=O)C(c3ccc(F)cc3)=NC23CCCCCC3)c(C)c1,–,89.1 µM (active)
NC(=O)Nc1ccc(/C=C/c2ccnc3ccccc23)cc1,2.76,–
CCN(CC)N=Nc1cccc(NC(C)=O)c1,–,89.1 µM (active)
N#CCC(=O)N/N=C/c1cn(Cc2ccc3ccccc3c2)c2ccccc12,3.82,–
COc1nc(N=C(N)N)nc2c(C)cccc12,–,39.8 µM (active)
CC1(OC(=O)C2CCCC2)C(=O)C=C2C=C(c3ccc(C#N)cc3)OC=C2C1=O (stereo unspecified),–,20 µM (active)
CCOC(=O)c1[nH]c2ccc(OC)cc2c1NC(=O)N1CCOCC1,-2.89,–
COc1cc2nc(C#Cc3nc4cc(OC)c(OC)cc4[nH]3)[nH]c2cc1OC,3.58,–
CCN(CC)/[N+]([O-])=N/OCOC(=O)Cc1c(C)n(C(=O)c2ccc(Cl)cc2)c2ccc(OC)cc12,-21,–
SCc1nc2ccc(Cl)cc2[nH]1,3.96,–
CC(C)(C)C1CCC(NC(=O)c2cnn3c2NC(=C2CC2)C=C3C(F)F)CC1 (stereo unspecified),-7.54,–
Cc1sc2nc(CSCC(=O)NC3CCCCC3)[nH]c(=O)c2c1C,-2.42,–
O=C(C1COc2ccccc2O1)N(Cc1cccnc1)c1nc2c(F)cc(F)cc2s1 (stereo unspecified),-15,–
Cc1cc(C)cc(NC(=O)CSc2nc(=O)n(CCN3CCOCC3)c3c2CCC3)c1,-3.17,–
CN(C)C1=C2C=CC=CC2/C(=C2/C=Cc3ccccc32)C=C1 (stereo unspecified),16.4,–
CO[C@H]1O[C@@H]2O[C@@]3(C)CC[C@@H]4[C@@H](C)CC[C@@H]([C@H]1C)[C@@]24OO3,12.3,–
Cc1cccc(C2CC(=O)Oc3c2c(=O)n(C)c2ccccc32)c1 (stereo unspecified),2.21,–
Cc1ccc(Cn2cnc3c(cnn3C(C)(C)C)c2=O)c(F)c1,-14.4,–
COc1ccc(CCNC(=O)C(=O)NCC(c2ccco2)S(=O)(=O)c2cccs2)cc1OC (stereo unspecified),-4.25,–
CS(=O)c1ccc(/C=C2\C=Cc3ccccc32)cc1 (stereo unspecified),1.4,–
